# Only some compounds are listed: those with a hit (about 3.8% of all), similar ones and a draw of the others.
# TrxR1 substrate = qHTS Assay for Substrates of Mammalian Selenoprotein Thioredoxin Reductase 1 (TrxR1): qHTS. Thioredoxin reductase 1, cytoplasmic (Rattus norvegicus), O89049. purified TrxR1 substrate turnover, NADPH consumption readout. AID 588456, 2011. hit rate 0.01% among 390,000. Potency, µM (titrated, usually from 114 µM), for the others: at the highest dose activity change, negative = substrate turnover; note: nearly all actives have a fitted effect of over 50% in size
#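 Rat TrxR1, dispensed at 90 nM, was prereduced with 400 uM NADPH (final) for 5 min at ~22 deg C, then incubated with compound 15 min before 400 uM selenite. A first-read NADPH fluorescence drop versus no-compound background flagged substrates.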
# Sfp inh = qHTS Assay for Inhibitors of Bacillus subtilis Sfp phosphopantetheinyl transferase (PPTase); 4'-phosphopantetheinyl transferase ffp (Bacillus subtilis), Q9F4F7; Biochemical Sfp PPTase activity, qHTS; Potency, µM, without a hit: largest response in the series, negative = inhibition, actives largely listed as inhibitors; hit rate 3.5% among 310,000;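 note: the enzyme is Sfp with the accession as filed and its product quenches rhodamine fluorescence; 0% = enzyme reaction without inhibitor and -100% = no enzyme wells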
#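 Step 1, compound plus 15 nM Sfp-PPTase, 15 min, room temperature. Step 2, add rhodamine-CoA (5 uM) and BHQ-2-YbbR (12.5 uM). Step 3, read 525/598 nm fluorescence at 0 and 30 min.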
# KAT2A inh = qHTS Assay for Inhibitors of GCN5L2; Potency, µM (doses to about 58.9 µM), without a hit: top-dose activity change, negative = inhibition, most hits filed as inhibitors; GCN5L2 HAT assay, ThioGlo1 CoA-SH fluorescence; hit rate 0.21% among 390,000; AID 504327, 2011; Histone acetyltransferase KAT2A (Homo sapiens), Q92830
#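 Free CoA generated was detected with ThioGlo1 (50uM) fluorescence at Ex340nm/Em540nm, read immediately and after 20 min at room temperature. Enzyme, 20 nM in HEPES pH 7.5 buffer, saw compounds 15 min before adding 75uM H3(1-25) peptide and 70uM acetyl-CoA.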
# TrxR1 inh = qHTS Assay for Inhibitors of Mammalian Selenoprotein Thioredoxin Reductase 1 (TrxR1): qHTS | Potency, µM (doses to about 114 µM), inactives show at the top dose activity change, negative = inhibition, actives largely listed as inhibitors | recombinant rTrxR1, NADPH fluorescence consumption, selenite substrate | hit rate 1% among 390,000; note: nearly all actives have a fitted effect of over 65% in size
#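 Rat TrxR1 (90 nM in the dispensed reagent) was pre-reduced with 400 uM NADPH for 5 min at room temperature, then incubated with compound for 15 min. After 400 uM selenite was added, NADPH fluorescence (Ex 340/Em 450 nm) was followed for 8 min.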
# GLS inhibitor = qHTS for Inhibitors of Glutaminase (GLS); GLS enzymatic activity, qHTS titration; Potency, µM (doses to about 45.5 µM), for inactives: at the highest dose activity change, negative = inhibition, hits mostly inhibitors; hit rate 0.21% among 410,000; AID 624170, 2012
# Target sequence (O94925 whole entry, looked up): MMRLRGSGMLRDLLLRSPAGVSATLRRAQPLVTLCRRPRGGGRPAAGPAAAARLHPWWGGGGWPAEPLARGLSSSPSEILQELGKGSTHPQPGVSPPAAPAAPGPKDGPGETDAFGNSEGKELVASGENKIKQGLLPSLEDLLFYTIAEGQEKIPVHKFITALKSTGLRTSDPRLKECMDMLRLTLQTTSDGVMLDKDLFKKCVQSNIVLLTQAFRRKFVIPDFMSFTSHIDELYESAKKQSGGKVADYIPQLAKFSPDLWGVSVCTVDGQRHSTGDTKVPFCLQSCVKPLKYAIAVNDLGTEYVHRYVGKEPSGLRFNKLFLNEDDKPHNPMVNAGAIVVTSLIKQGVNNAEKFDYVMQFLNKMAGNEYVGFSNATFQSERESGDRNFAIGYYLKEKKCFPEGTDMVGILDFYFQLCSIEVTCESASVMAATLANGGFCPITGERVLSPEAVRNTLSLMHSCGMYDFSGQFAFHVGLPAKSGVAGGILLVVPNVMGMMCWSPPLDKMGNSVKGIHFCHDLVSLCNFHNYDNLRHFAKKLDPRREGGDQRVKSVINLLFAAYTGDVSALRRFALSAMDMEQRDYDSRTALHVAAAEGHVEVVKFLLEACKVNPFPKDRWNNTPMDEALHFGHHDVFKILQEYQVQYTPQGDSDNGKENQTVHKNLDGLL
#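 Coupled fluorescence readout: glutamate oxidase/HRP/Amplex Red detect glutamate formed by hKGA from L-glutamine (1 mM solution added). Buffer 45 mM KH2PO4 pH 8.2, 0.02% Tween-20; reads at t0 and 30 min RT.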
# VDR inhibitor = Inhibitors of the vitamin D receptor (VDR): qHTS; hit rate 0.93% among 400,000; VDR-SRC2-3 peptide fluorescence polarization, 2 h; Potency, µM, without a hit: max response, negative = inhibition, actives largely listed as inhibitors
#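 VDR–SRC2-3 interaction, FP format. Cmpds 23 nl via pintool, brief spin, 2 h ambient incubation.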
# Numbers without * were called inactive; ? = inconclusive; . = not tested or not shown; ! = a repeat was not active; [ ] = another dose, or the depositor's remark. Calls come from the whole dose curve; as a rule, active = well fitted curve in the direction sought with a large enough effect; inconclusive = small, poorly fitted or top-dose-only effect, or another doubt; inactive = no such curve, though single readings can be large; an effect the other way counts as inactive or inconclusive. Unless noted, % is set by controls: 0 for no effect and ±100 for the full control effect; potency is the fitted concentration of half-maximal effect.
SMILES,TrxR1 substrate,Sfp inh,KAT2A inh,TrxR1 inh,GLS inhibitor,VDR inhibitor
O=C(NN=C(Cc1ccccc1)Cc1ccccc1)c1ccncc1,-3%,-24%,-2%,12%,12%,?
O=C(CNC(=O)c1ccncc1)N/N=C/c1ccccn1,1%,56µM*,-4%,3%,5%,4%
CCCCCCCCCCCCCCC(C(=O)OC)C(O)(CC(=O)OC)C(=O)OC (stereo not drawn),.,5%,-19%,.,.,17%
Cc1ccc(NC(=O)Nc2cccs2)c(Cl)c1,0%[57.1 µM],-25%,.,7%[57.1 µM],26%,-19%
CC(C)(C)c1ccc(S(=O)(=O)N2CCN(CC(O)CN3CCOCC3)CC2)cc1 (stereo not drawn),-7%,.,0%,-10%,7%,-4%
Cc1ccc2cc(C3CC(c4ccco4)=NN3C(=O)CCC(=O)O)c(Cl)nc2c1 (stereo not drawn),-3%,0%,-4%,-11%,-14%,32µM*
CSc1cc2c(cc1C(F)(F)F)N(C(=O)Nc1cccnc1)CC2,.,2%,17%,.,.,-14%
O=Cc1c(-[n+]2ccccc2)nc([O-])n1-c1ccccc1,8%,20%,1%,-20%,-3%,-1%
O=C(COc1cc(O)c2c(=O)cc(-c3ccccc3)oc2c1)c1ccc(F)cc1,0%[57.1 µM],?,-2%,2%[57.1 µM],-11%,-2%
COC(=O)c1c(C)c2c(c(C)c1O)OC(=O)c1c(C)c(Cl)c(O)c(Cl)c1O2,.,-1%,?,.,.,?
O=C(CSc1ncn[nH]1)CSc1ncn[nH]1,11%[57.1 µM],50µM*,-6%,-21%[57.1 µM],5%,-15%
Cc1cccc(N(Cc2ccccc2)C(=O)CCl)c1,-11%[57.1 µM],5%,3%,8.9µM*,-6%,-18%
O=C(NC(N1CCCC1)C(Cl)(Cl)Cl)c1ccccc1 (stereo not drawn),2%,18%,-3%,32µM*,7%,-9%
Oc1ccc(/C=N/n2c(COc3ccccc3)n[nH]c2=S)c(O)c1,-3%,56µM*,4%,-5%,48%,12%
CC(C)C[C@H]1CNC(=O)C(=O)N1CC1CCN(CCC(C)(C)C)CC1,-3%,.,.,7%,5%,-11%
O=C(CSc1cccc2cccnc12)OCC(=O)c1ccccc1,4%,9%,-7%,?,3%,20µM*
COc1ccc(CCNC2CC(=O)N(CCc3ccccc3)C2=O)cc1 (stereo not drawn),10%,-11%,-3%,13%,8%,-8%
O=C(O)C(O)c1ccccc1 (stereo not drawn),4%,0%,-1%,.,5%,-17%
COc1ccc(NC(=O)CSCc2cc(=O)n3ccsc3n2)cc1,-4%,9%,1%,13%,-16%,-9%
C/C(=N\Nc1nc2ccccc2c(=O)n1O)c1ccco1,-5%,79µM*,-19%,-8%,8%,-16%
COc1ccccc1NC(=O)Cn1nnc(-c2ccccc2NC(=O)c2cccs2)n1,23%,50µM*,-11%,8%,2%,-14%
CCN1CCN(CCCNC(=O)c2ccc(/C=C3/Sc4ccccc4N(Cc4ccccc4F)C3=O)cc2)CC1,5%[57.1 µM],50µM*,-11%,21%[57.1 µM],-5%,-4%
Cc1c(/C=C2\NC(=O)NC2=O)c2ccccc2n1C,4%[57.1 µM],22%,-19%,4%[57.1 µM],13µM*,-11%
Cc1ccc(NC2=CC(=O)CC(c3ccco3)C2)c(N)c1 (stereo not drawn),-8%,-3%,-15%,-15%,19%,-3%
O=[N+]([O-])c1cc(C(F)(F)F)ccc1NCC1CCCO1 (stereo not drawn),7%[57.1 µM],10%,3%,13%[57.1 µM],?,79µM*
SMILES,TrxR1 substrate,Sfp inh,KAT2A inh,TrxR1 inh,GLS inhibitor,VDR inhibitor
Cc1ccc(N=c2ssnc2Cl)cc1,-15%,13µM*,20µM*,?,50%,28µM*
O=c1cc(CO)oc(C(Nc2ccccn2)c2cccc(F)c2)c1O (stereo not drawn),-2%,10µM*,-20%,20µM*,-3%,16µM*
O=C(Cn1ccc(=O)[nH]c1=O)NCCO,0%[57.1 µM],18%,-1%,27%[57.1 µM],-10%,-14%
COC(=O)c1ccccc1NC(=O)c1ccc2c(c1)OCCO2,-10%,-4%,-1%,-8%,7%,-7%
COC(=O)c1ccc(C2Nc3c(C)cc(C)cc3C3C=CCC32)cc1 (stereo not drawn),14%,.,-4%,4µM*,-1%,?
CC/C(=C/c1ccccc1)c1cc(Oc2ccccc2)cc2oc3ccccc3c12,59%,.,.,-25%,.,.
NC(=O)c1cc(Cc2ccccc2)sc1NC(=O)c1ccco1,5%,-70%,-9%,-3%,-9%,?
Cc1ccc2sc(NNC(=O)c3cc(=O)c4ccccc4o3)nc2c1C,-9%,8.9µM*,9%,4%,29%,7.9µM*
COc1cc(OC)c(NC(=O)C2CC(=O)N(c3ccc4c(c3)OCCO4)C2)cc1Cl (stereo not drawn),-2%,.,-6%,1%,3%,5%
O=C(CSc1nnc(CNc2cccc(C(F)(F)F)c2)n1Cc1ccco1)NCc1ccco1,11%[57.1 µM],-10%,1%,16µM*,-1%,0%
Cc1cc(C)cc(NC(=O)CN2C(=O)c3ccccc3Sc3ncccc32)c1,-1%,.,0%,17%,6%,14%
CCOc1ccc(-c2nc(CSCC(=O)NC3CCCc4ccccc43)c(C)o2)cc1 (stereo not drawn),11%,22µM*,-9%,14%,-7%,-4%
O=C(O)c1cn(-c2ccccc2)c(=O)c2ccccc12,-4%,9%,2%,-13%,25%,9%
Cc1[nH]c(=O)[nH]c(=O)c1S(=O)(=O)N1CCCc2ccccc21,-4%,3%,3%,-1%,-2%,-13%
Cc1ccc(S(=O)(=O)c2c(C)cc(C)nc2Cl)cc1,-1%,3%,-7%,5%,11µM*,-22%
O=C(CNS(=O)(=O)c1ccccc1)N1CCN(Cc2ccccc2)CC1,3%,20%,1%,8%,4%,5%

# Screening data (PubChem)
